We go through 13 compounds from PubChem BioAssay (NCATS).

Records with an inconclusive call do not appear. Active and inactive are the calls of the source. Unless noted, calls come from the whole dose curve; as a rule, active = well fitted curve in the direction sought with a large enough effect; inconclusive = small, poorly fitted or top-dose-only effect, or another doubt; inactive = no such curve, though single readings can be large; an effect the other way counts as inactive or inconclusive.

Test [1] concerns the target Cytochrome P450 2C9 (Homo sapiens) (UniProt P11712). Description: qHTS Assay for Inhibitors and Substrates of Cytochrome P450 2C9 (AID 883). Note: potency is the fitted concentration of half-maximal effect; nearly all actives have a fitted effect of over 60% in size. The procedure, abridged:
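Human CYP2C9 (10nM) with Luciferin-H at 100uM (its KM) in 25mM KPO4; compound preincubated 10 min at 37C, then NADPH regeneration for 60 min at 37C. Luciferin read by luminescence after detection reagent; normalized to 57uM sulphaphenazole as full inhibition.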
(In general: qHTS replaces the single test concentration by a dilution series.)

Test [2] has as its target Cytochrome P450 3A4 (Homo sapiens) (UniProt P08684). Description: qHTS Assay for Inhibitors and Substrates of Cytochrome P450 3A4 (AID 884). For activity change, negative = inhibition: % is set by controls: 0 for no effect and ±100 for the full control effect. Note: nearly all actives have a fitted effect of over 50% in size. Note: potency is the fitted concentration of half-maximal effect. In a few lines:
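Luminescent readout of luciferin produced by CYP3A4 (20 nM) dealkylation of Luciferin-PPXE, 25 uM (its KM). NADPH-driven reaction ran 60 min at RT after 10 min compound preincubation; data scaled to 57 uM ketoconazole as 100% inhibition.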

Test [3] shares this target. In words: qHTS Assay for Activators of Cytochrome P450 3A4 (AID 885). Note: nearly all actives have a fitted effect of over 65% in size. The procedure, abridged:
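Activators are scored by enhanced luminescence from CYP3A4 conversion of luciferin-PPXE (25uM, equal to KM) to luciferin, after 60 min at RT with an NADPH-regenerating system.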

Test [4] deals with Cytochrome P450 2C19 (Homo sapiens) (UniProt P33261). In words: qHTS Assay for Inhibitors and Substrates of Cytochrome P450 2C19 (AID 899). Note: potency is the fitted concentration of half-maximal effect; nearly all actives have a fitted effect of over 60% in size. In a few lines: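 5 nM human CYP2C19 with 10uM Luciferin-H EGE (at KM) in 50mM KPO4, compound preincubated 10 min at 37C, then NADPH regeneration for 60 min at 37C. Luciferin read by luminescence after detection reagent; normalized to 57uM ketoconazole as full inhibition.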
Cytochrome P450 2C19 (Homo sapiens), sequence (P33261 whole entry, looked up): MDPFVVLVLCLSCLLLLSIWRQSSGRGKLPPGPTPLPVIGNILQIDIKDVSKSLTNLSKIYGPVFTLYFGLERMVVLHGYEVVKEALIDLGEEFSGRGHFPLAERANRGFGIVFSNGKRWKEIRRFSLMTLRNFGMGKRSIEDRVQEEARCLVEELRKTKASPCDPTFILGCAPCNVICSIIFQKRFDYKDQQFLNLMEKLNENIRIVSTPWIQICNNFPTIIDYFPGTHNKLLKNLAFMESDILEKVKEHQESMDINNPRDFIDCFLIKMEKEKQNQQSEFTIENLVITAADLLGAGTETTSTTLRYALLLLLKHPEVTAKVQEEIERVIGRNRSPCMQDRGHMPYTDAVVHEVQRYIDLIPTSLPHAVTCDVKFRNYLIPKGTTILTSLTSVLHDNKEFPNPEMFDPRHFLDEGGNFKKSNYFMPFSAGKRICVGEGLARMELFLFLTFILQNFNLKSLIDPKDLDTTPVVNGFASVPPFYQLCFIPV

The nature of test [5]: qHTS Assay for Lipid Storage Modulators (AID 1519; calls by dose curve; for activity change, negative = inhibition: % is set by controls: 0 for no effect and ±100 for the full control effect). To be noted: Drosophila S3 cells, BODIPY lipid droplet/cell ratio, laser cytometry, cells loaded with oleic acid. The procedure, abridged: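 Cells seeded at 5,000 per well were treated with compounds over a concentration series and loaded with oleic acid (400 uM, as added). Lipid droplet fluorescence (488 nm excitation, 500-530 nm channel) was read by laser-scanning cytometry and normalized to 20 uM Triacsin C.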

Test [6] can be described thus: Confirmation and Secondary Assay for Modulators of Hemoglobin Beta Chain Splicing at IVS2 705 locus (AID 930).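 Note: HeLa cells stably expressing the EGFP-705 splicing reporter; GFP fluorescence per well restored by corrected splicing of the IVS2-705 intron in EGFP; % of control where 0% means no effect.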 In a few lines: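 First, HeLa EGFP-705 cells are seeded at 500/well in Optimem with 2% FCS and left overnight. Next, compound or DMSO is added for 2 days. Finally wells are laser-scanned and total peak GFP intensity scored.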
Test [7] has as its target Ubiquitin carboxyl-terminal hydrolase 1 (Homo sapiens) (UniProt O94782). Description: Inhibitors of USP1/UAF1: Pilot qHTS (AID 504865).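 Note: rhodamine fluorescence freed from ubiquitin-rhodamine substrate followed over time; top concentration of the series differs between compounds; % is set by controls: 0 for no effect and ±100 for the full control effect; nearly all actives have a fitted effect of over 35% in size.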 The procedure, abridged:
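1nM USP1/UAF1 + cpd, 15 min RT; start w/ Ub-Rho 150nM final; kinetic FL 480/540 nm, 6 reads q60 s. Buffer 50mM HEPES pH 7.8, 0.5mM EDTA, 1mM TCEP, 0.01% Tween-20, 0.1 mg/ml BSA.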

Test [8] addresses DNA dC->dU-editing enzyme APOBEC-3G (Homo sapiens) (UniProt Q9HC16). Description: qHTS for inhibitors of Vif-A3G interactions: Validation (AID 588379). Note: 0% is about no effect. The procedure, abridged:
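Yellow fluorescence (Ex 488, Em 500-530) of Vif-coexpressing HeLa A3G-eYFP cells, scanned by Acumen cytometer, reports blocked A3G degradation. Cells plated at 700/well overnight at 37 deg C before compound addition, then a further overnight compound incubation at 37 deg C.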

Test [9] in a line: Confirmation and Secondary Assay for Modulators of Hemoglobin Beta Chain Splicing at IVS2 654 locus (AID 910).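 Note: HeLa cells stably carrying EGFP split by mutant beta-globin IVS2-654 intron; % of control where 0% means no effect.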 The procedure, abridged:
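HeLa cells stably expressing EGFP interrupted by β-globin IVS2-654 intron, seeded overnight in Opti-MEM/2% FCS, then treated 2 days at 37 °C. Restored splicing read as total peak GFP intensity per well by laser scanning cytometry (488 nm excitation, 500–520 nm emission); 500 nM antisense PNA as control.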

Setting [10] is: measured here: cell count channel max response.
Where [11] appears, read: measured here: lipid channel max response.

Cytochrome P450 3A4 (Homo sapiens), sequence (P08684 whole entry, looked up): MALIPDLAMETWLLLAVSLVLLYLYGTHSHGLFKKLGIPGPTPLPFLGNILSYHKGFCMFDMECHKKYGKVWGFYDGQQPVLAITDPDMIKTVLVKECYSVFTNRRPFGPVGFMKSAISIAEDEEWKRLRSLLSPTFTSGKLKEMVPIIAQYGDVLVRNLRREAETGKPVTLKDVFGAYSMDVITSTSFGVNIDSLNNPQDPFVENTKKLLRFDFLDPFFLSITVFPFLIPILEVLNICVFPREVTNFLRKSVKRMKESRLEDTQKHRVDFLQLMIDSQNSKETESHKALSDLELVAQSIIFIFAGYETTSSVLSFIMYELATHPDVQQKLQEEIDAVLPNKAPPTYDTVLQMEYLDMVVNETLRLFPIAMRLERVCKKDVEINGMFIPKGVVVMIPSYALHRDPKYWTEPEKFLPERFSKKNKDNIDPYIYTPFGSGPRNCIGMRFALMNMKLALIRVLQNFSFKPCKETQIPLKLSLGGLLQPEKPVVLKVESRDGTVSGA
DNA dC->dU-editing enzyme APOBEC-3G (Homo sapiens), sequence (Q9HC16 whole entry, looked up): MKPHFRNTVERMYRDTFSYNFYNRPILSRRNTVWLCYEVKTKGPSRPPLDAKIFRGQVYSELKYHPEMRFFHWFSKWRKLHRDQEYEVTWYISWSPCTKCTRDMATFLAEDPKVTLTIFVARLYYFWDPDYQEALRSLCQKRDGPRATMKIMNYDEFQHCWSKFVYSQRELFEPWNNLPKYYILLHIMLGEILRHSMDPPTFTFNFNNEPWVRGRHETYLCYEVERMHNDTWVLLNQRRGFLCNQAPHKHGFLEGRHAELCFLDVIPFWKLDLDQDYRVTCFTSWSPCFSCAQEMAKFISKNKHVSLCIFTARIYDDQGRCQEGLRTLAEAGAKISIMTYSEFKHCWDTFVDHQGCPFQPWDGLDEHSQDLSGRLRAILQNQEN
Ubiquitin carboxyl-terminal hydrolase 1 (Homo sapiens), sequence (O94782 whole entry, looked up): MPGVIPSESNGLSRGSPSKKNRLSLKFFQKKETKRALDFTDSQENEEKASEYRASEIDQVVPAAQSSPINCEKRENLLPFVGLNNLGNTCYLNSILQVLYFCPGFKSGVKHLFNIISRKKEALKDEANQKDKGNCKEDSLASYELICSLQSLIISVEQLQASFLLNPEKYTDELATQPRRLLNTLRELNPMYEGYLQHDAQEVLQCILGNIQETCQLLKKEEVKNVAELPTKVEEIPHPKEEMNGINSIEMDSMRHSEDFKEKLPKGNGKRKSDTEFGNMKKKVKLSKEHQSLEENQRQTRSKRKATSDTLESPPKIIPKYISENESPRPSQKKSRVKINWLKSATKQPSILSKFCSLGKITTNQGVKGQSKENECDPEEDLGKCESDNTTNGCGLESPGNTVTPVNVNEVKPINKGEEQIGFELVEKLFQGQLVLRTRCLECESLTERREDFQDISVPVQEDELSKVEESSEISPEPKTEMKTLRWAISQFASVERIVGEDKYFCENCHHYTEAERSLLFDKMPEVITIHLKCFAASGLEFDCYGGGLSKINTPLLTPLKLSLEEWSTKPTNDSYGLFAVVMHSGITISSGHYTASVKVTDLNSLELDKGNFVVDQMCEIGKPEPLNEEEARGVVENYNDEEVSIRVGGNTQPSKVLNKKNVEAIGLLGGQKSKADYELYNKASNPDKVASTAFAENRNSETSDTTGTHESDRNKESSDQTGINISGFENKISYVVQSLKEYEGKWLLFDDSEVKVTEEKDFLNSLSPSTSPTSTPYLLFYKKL
Cytochrome P450 2C9 (Homo sapiens), sequence (P11712 whole entry, looked up): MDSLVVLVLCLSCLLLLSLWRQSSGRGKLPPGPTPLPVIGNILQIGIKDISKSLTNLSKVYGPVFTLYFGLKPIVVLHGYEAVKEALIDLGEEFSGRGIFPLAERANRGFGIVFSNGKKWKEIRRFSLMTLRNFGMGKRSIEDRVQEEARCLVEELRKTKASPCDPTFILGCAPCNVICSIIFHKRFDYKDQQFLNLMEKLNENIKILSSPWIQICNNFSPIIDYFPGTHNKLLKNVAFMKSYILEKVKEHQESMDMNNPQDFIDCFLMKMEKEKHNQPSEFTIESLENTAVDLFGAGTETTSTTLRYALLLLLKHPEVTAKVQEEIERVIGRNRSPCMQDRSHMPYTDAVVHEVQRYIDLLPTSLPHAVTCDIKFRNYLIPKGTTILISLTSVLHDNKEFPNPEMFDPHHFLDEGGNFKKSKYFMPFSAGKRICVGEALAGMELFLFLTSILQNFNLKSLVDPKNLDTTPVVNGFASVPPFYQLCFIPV

For the compound `COc1cc(CNC(=O)CCCC/C=C\C(C)C)ccc1O`, the Potency in test [1] is 3.98 µM (active); in [2] it was 7.94 µM (active); in test [4] it was 10 µM (active). The Potency entry in [3] is “inactive”. The activity change, negative = inhibition in test [5] (at 25.7 µM (top of the series)) is -6.95% (inactive). The max response in test [5] (setting [10]) was -15.8%; in test [5] (setting [11]), -21%.

Regarding `CC1/C=C/C=C/CC/C=C/C=C/C=C/C=C/C(OC2OC(C)C(O)C(N)C2O)CC2O[C@](O)(CC(O)C(O)CCC(O)CC(O)CC(O)CC(=O)OC(C)C(C)C1O)CC(O)C2C(=O)O` (some centres not stated), the Potency entry in test [6] and in [7] was “inactive” throughout. Moreover, in test [5] (at 57.5 µM (top of the series)), the activity change, negative = inhibition is 9.08% (inactive). Also, the max response in test [5] (setting [10]) is 17%; in test [5] (setting [11]), 32%.

For `C=C1C/C(=C/C)C(=O)O[C@@H]2CCN3CC=C(COC(=O)[C@]1(C)O)[C@@H]23`, in test [2], the Potency was 15.8 µM (active). Moreover, the Potency result in test [3] is “inactive”. In test [5] (at 57.5 µM (top of the series)), the activity change, negative = inhibition is 3.16% (inactive). Further, the max response in [5] (setting [10]) was 6.54%; in test [5] (setting [11]), 10.1%. In addition, the result in test [8] was inactive.

For the compound `CC(=O)N1CC2CC(C1)c1cccc(=O)n1C2` (configuration not stated), the Potency result in test [2] is “inactive”. Further, the activity change, negative = inhibition in test [5] (at 57.5 µM (top of the series)) was -4.96% (inactive). The max response in test [5] (setting [10]) was -29.2%; in [5] (setting [11]), -33.4%. Moreover, the result in [8] was inactive.

Take `Oc1ccc2c3c1OC1C(O)CC[C@]4(O)C(C2)N(CC2CCC2)CC[C@]314` (some centres not stated): the Potency result in test [9], in test [6] and in test [7] was “inactive” in each case. The activity change, negative = inhibition in test [5] (at 57.5 µM (top of the series)) is -5.68% (inactive). Besides, the results for the max response in [5] (setting [10]) and in [5] (setting [11]) were 13.5% and 9.11%, respectively.

As for `CCN1C[C@@]2(COC)C3[C@@H](OC)C4[C@@H]1[C@@]3(C1C[C@@]3(O)[C@H](OC(=O)c5ccccc5)C1[C@]4(OC(C)=O)[C@@H](O)[C@@H]3OC)[C@@H](OC)C[C@H]2O` (some centres not stated), the Potency result in [3] was “inactive”. The activity change, negative = inhibition in [5] (at 57.5 µM (top of the series)) is 0.0984% (inactive). For the same compound, the max response in test [5] (setting [10]) is -8.1%; in test [5] (setting [11]) it was -8.3%. For the same compound, the call in test [8] was inactive.

As to `CCC(C)C(=O)O[C@@H]1C[C@@]2(C)C(c3ccoc3)OC(=O)CC23OC2(C)O[C@@]14[C@@]1(C)C(CC(=O)OC)C5(C)CC1(O)C(O)(C5OC(=O)C1(C)OC1C)C(OC(C)=O)[C@@]34O2` (some centres not stated), the Potency in test [2] was 1 µM (active). The Potency result in test [3], in test [9] and in [6] was “inactive” in each case. In addition, the activity change, negative = inhibition in [5] (at 57.5 µM (top of the series)) was 5.34% (inactive). Further, the values for the max response in test [5] (setting [10]) and in test [5] (setting [11]) were -2.48% and 2.6%, respectively.

With `COc1ccc2c(c1)[C@@]13CCCCC1[C@@H](C2)N(C)CC3` (some centres not stated), the Potency entry in [6] and in test [7] was “inactive” each time. Besides, the activity change, negative = inhibition in test [5] (at 57.5 µM (top of the series)) is 7.37% (inactive). The results for the max response in [5] (setting [10]) and in [5] (setting [11]) were 4.27% and 15.7%, respectively.

Take `C[C@H]1C(=O)O[C@H]2CCN3CC=C(COC(=O)[C@](C)(O)[C@@]1(C)O)C23` (some centres not stated): in test [5] (at 57.5 µM (top of the series)), the activity change, negative = inhibition was -4.35% (inactive). The max response is 5.67% in test [5] (setting [10]) and 3.38% in [5] (setting [11]). Further, the outcome in [8] was inactive.

As for `CN1CCc2cc3c(cc2C1O)OCO3` (configuration not stated), the Potency result in test [9], in [6] and in test [7] was “inactive” each time. Also, the activity change, negative = inhibition in [5] (at 57.5 µM (top of the series)) was 7.6% (inactive). Moreover, the max response in test [5] (setting [10]) came to 9.52%; in test [5] (setting [11]), 18.6%.

On to `CC1C(=O)OC2O[C@]3(C)CC[C@H]4C(C)CCC1[C@]24OO3` (some centres not stated), for which the Potency entry in test [6] and in test [7] was “inactive” each time. In addition, in [5] (at 57.5 µM (top of the series)), the activity change, negative = inhibition is 8.3% (inactive). Also, the values for the max response in test [5] (setting [10]) and in test [5] (setting [11]) were 8.98% and 23.7%, respectively.

As to `O=c1ccc2cc(OC3OC(CO)C(O)C(O)C3O)c(O)cc2o1` (configuration not stated), in [5] (at 57.5 µM (top of the series)), the activity change, negative = inhibition is -4.17% (inactive). The max response in test [5] (setting [10]) was -25.8%; in test [5] (setting [11]) it was -27.2%. Also, the call in test [8] was inactive.

Take `CC(C)c1ccc2c(c1O)CCC1C3=C(CC[C@]21C)C(=O)OC3` (some centres not stated): the Potency in test [2] was 15.8 µM (active). For the same compound, the Potency entry in test [3], in test [9] and in test [6] was “inactive” in each case. Further, the activity change, negative = inhibition in test [5] (at 57.5 µM (top of the series)) was 1.46% (inactive). In addition, the max response was -9.02% in [5] (setting [10]) and -0.042% in [5] (setting [11]).
